Measurements reported in the supplement of paper PMC9254222.
The full ranking holds about 1,100 compounds; the median of “Wnt reporter firefly/Renilla luciferase ratio relative to plate median” is about 1.1, and the highest 2% start at about 1.6. The sample holds the highest values, similar compounds and a random draw of the others, so the mix is not that of the screen.

System: HEK293T (UBE3A T485A transfected, BAR Wnt reporter)
Assay: Wnt reporter firefly/Renilla luciferase ratio relative to plate median (fold (linear ratio)); higher = more Wnt/beta-catenin reporter activation
Conditions: 24 h
How it was run: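 HEK293T cells were seeded at 4500 cells/well in white 384-well plates and grown in DMEM with 10% FBS at 37°C and 5% CO2. The cells were transfected using Fugene 6 with a BAR firefly luciferase Wnt reporter, TK-Renilla and an expression plasmid, and four hours later robots added the chemicals at 0.01–100 uM for 24 h before a Dual-Glo luciferase readout. Wnt activity was taken as the firefly/Renilla ratio and cell health as raw Renilla, each median-centred per plate. Values are averages of four biological replicates.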

Row | SMILES | Wnt reporter firefly/Renilla luciferase ratio (concentration: 0.01 uM) | Wnt reporter firefly/Renilla luciferase ratio (concentration: 0.1 uM) | Wnt reporter firefly/Renilla luciferase ratio (concentration: 1 uM) | Wnt reporter firefly/Renilla luciferase ratio (concentration: 10 uM) | Wnt reporter firefly/Renilla luciferase ratio (concentration: 100 uM)
1 | C[n+]1ccc(-c2cc[n+](C)cc2)cc1 [Paraquat] | 1.31 | 1.36 | 1.06 | 1.01 | 1.77
2 | CN(C)C(=O)Cl [Dimethylcarbamoyl chloride] |  | 0.982 | 1.32 | 1.35 | 1.31
3 | Clc1ccc(Cl)cc1 [1,4-Dichlorobenzene] |  | 1.45 | 0.934 | 1.1 | 1.39
4 | COC(=O)c1c(C(F)F)nc(C(F)(F)F)c(C2=NCCS2)c1CC(C)C [Thiazopyr] | 0.815 | 0.899 | 0.947 | 0.872 | 0.82
5 | O=C(O)C(F)(F)C(F)(F)C(F)(F)C(F)(F)C(F)(F)C(F)(F)C(F)(F)C(F)(F)F |  | 1.29 | 0.95 | 1.12 | 0.369
6 | C[C@]12C=CC3=C4CCC(=O)C=C4CC[C@H]3[C@@H]1CC[C@@H]2O [17beta-Trenbolone] |  | 1.08 | 1.18 | 0.938 | 0.146
7 | CC(Oc1ccc(Cl)cc1Cl)C(=O)O (configuration not stated) [Dichlorprop] | 1.16 | 1.21 | 1.22 | 1.24 | 1.32
8 | CCCCCCCCCCCCCN1CC(C)OC(C)C1 (configuration not stated) [Tridemorph] |  | 1.09 | 1.23 | 1.04 | 1.05
9 | ClC1=C(Cl)C(Cl)(Cl)C(Cl)=C1Cl [Hexachlorocyclopentadiene] |  | 1.24 | 0.958 | 1.02 | 0.638
10 | C#CCC1=C(C)C(OC(=O)C2C(C=C(C)C)C2(C)C)CC1=O (configuration not stated) [Prallethrin] | 0.931 | 0.996 | 1.04 | 1.05 | 0.276
11 | Cc1cc(N=Nc2ccccc2C)ccc1N [2-Amino-5-azotoluene] |  | 1.18 | 0.968 | 1.06 | 0.582
12 | O=S(=O)([O-])C(F)(F)C(F)(F)C(F)(F)C(F)(F)F.[K+] |  | 1.15 | 1.04 | 1.23 | 1.73
13 | O=C(Oc1ccc(Br)cc1)N1CCN2CCC1CC2 |  | 1.11 | 0.988 | 1.09 | 0.334
14 | O=[N+]([O-])c1ccc(Cl)c(Cl)c1 [3,4-Dichloronitrobenzene] |  | 1.21 | 1.14 | 1.29 | 1.54
15 | CN(C)C(=O)Nc1cccc(C(F)(F)F)c1 [Fluometuron] | 1.3 | 1.43 | 1.1 | 0.996 | 1.04
16 | O=C(O)C(F)(F)C(F)(F)C(F)(F)C(F)(F)C(F)(F)C(F)(F)C(F)(F)F | 1.29 | 1.71 | 1.19 | 1.41 | 1.46
17 | c1ccc2c(c1)Nc1ccccc1S2 [Phenothiazine] |  | 1.08 | 1.01 | 0.726 | 0.188
18 | CNC(=O)Oc1cccc2ccccc12 [Carbaryl] | 0.987 | 1.18 | 1.07 | 0.714 | 0.629
19 | CCNc1nc(Cl)nc(NCC)n1 [Simazine] | 1 | 1.19 | 1.01 | 1.06 | 1.52
20 | CNC(=O)CSP(=S)(OC)OC [Dimethoate] | 0.95 | 0.993 | 1.02 | 1.02 | 1.1
21 | CC(C)C1(C)N=C(c2ncccc2C(=O)O)NC1=O (configuration not stated) [Imazapyr] | 1.14 | 1.29 | 1.04 | 1.09 | 1.24
22 | c1ccc(N=Nc2ccccc2)cc1 [Azobenzene] |  | 1.35 | 1.05 | 1.38 | 1.1

Row | SMILES | Wnt reporter firefly/Renilla luciferase ratio (concentration: 0.01 uM) | Wnt reporter firefly/Renilla luciferase ratio (concentration: 0.1 uM) | Wnt reporter firefly/Renilla luciferase ratio (concentration: 1 uM) | Wnt reporter firefly/Renilla luciferase ratio (concentration: 10 uM) | Wnt reporter firefly/Renilla luciferase ratio (concentration: 100 uM)
23 | O=C(O)c1nc(Cl)ccc1Cl [Clopyralid] | 1.17 | 1.81 | 1.02 | 0.988 | 1.12
24 | ClCC(Cl)CCl [1,2,3-Trichloropropane] |  | 1.21 | 1.09 | 1.12 | 1.41
25 | O=[N+]([O-])c1c(Cl)c(Cl)c(Cl)c(Cl)c1Cl [Pentachloronitrobenzene] | 0.743 | 0.765 | 1 | 0.856 | 1.26
26 | Clc1ccc(C(Cl)(Cl)Cl)cc1 [4-Chlorobenzotrichloride] |  | 1.23 | 0.884 | 1.42 | 2.38
27 | Nc1ccc(Cl)cc1N [4-Chloro-1,2-diaminobenzene] |  | 1.1 | 1.03 | 0.852 | 
28 | CCOCCOC(C)=O [2-Ethoxyethyl acetate] |  | 1.05 | 0.896 | 1.18 | 1.3
29 | c1ccc(-c2ccccc2)cc1 [Biphenyl] |  | 1.39 | 1.01 | 1.25 | 1.46
30 | CCCOC/C(=N\c1ccc(Cl)cc1C(F)(F)F)n1ccnc1 [Triflumizole] | 1.29 | 1.65 | 1.53 | 1.91 | 1.72
31 | CNC(=O)ON=C(C)SC [Methomyl] | 0.847 | 1.08 | 1.03 | 0.996 | 1.19
32 | CCCCc1ccccc1 [Butylbenzene] |  | 0.995 | 1.31 | 1.01 | 0.948
33 | CN1C2CC(OC(=O)C(CO)c3ccccc3)CC1C1OC12 (configuration not stated) [Scopolamine] | 1.61 | 1.56 | 1.15 | 1.24 | 1.26
34 | COP(=S)(OC)Oc1ccc(SC)c(C)c1 [Fenthion] | 1.02 | 0.993 | 1.04 | 1.08 | 0.984
35 | O=[N+]([O-])C(Br)(CO)CO [Bronopol] |  | 1.17 | 1.15 | 1.07 | 
36 | CCN(CC)C(=O)SCc1ccc(Cl)cc1 [Thiobencarb] | 0.948 | 1.27 | 1.52 | 1.02 | 1.54
37 | CNC(=O)ON=C(SC)C(=O)N(C)C [Oxamyl] | 1.55 | 1.22 | 1.11 | 1.43 | 0.291
38 | CC(C)Oc1cccc(NC(=O)c2ccccc2C(F)(F)F)c1 [Flutolanil] | 0.682 | 0.79 | 1.01 | 0.768 | 0.559
39 | O=C(O)c1c(Cl)ccc2cc(Cl)cnc12 [Quinclorac] | 1.38 | 1.3 | 1.14 | 1.14 | 1.58
40 | [Cl-].[Cl-].[Hg+2] [Mercuric chloride] |  | 1.21 | 1.07 | 1.69 | 
41 | N#Cc1cc(Br)c(O)c(Br)c1 [Bromoxynil] | 0.815 | 0.882 | 0.923 | 0.998 | 0.286
42 | Nc1nc(N)nc(NC2CC2)n1 [Cyromazine] | 1.01 | 1.18 | 0.955 | 1.02 | 1.22
43 | Oc1ccc(Cl)cc1Cl [2,4-Dichlorophenol] |  | 1.06 | 1.15 | 1.36 | 1.47
44 | CCc1cccc(C)c1N(C(=O)CCl)C(C)COC (configuration not stated) [Metolachlor] | 0.768 | 1.6 | 0.921 | 0.833 | 0.28

Row | SMILES | Wnt reporter firefly/Renilla luciferase ratio (concentration: 0.01 uM) | Wnt reporter firefly/Renilla luciferase ratio (concentration: 0.1 uM) | Wnt reporter firefly/Renilla luciferase ratio (concentration: 1 uM) | Wnt reporter firefly/Renilla luciferase ratio (concentration: 10 uM) | Wnt reporter firefly/Renilla luciferase ratio (concentration: 100 uM)
45 | CCC(C)(c1ccc(O)cc1)c1ccc(O)cc1 [Bisphenol B] |  | 1.11 | 0.969 | 0.999 | 0.0398
46 | Oc1ccccc1Cl [2-Chlorophenol] |  | 0.951 | 0.944 | 1.24 | 1.52
47 | COP(=O)(OC)SCn1c(=O)oc2cc(Cl)cnc21 [Azamethiphos] | 0.825 | 1.28 | 0.979 | 0.625 | 0.373
48 | COP(=S)(OC)SCN1C(=O)c2ccccc2C1=O [Phosmet] |  | 1.07 | 0.925 | 1.47 | 1.65
49 | c1ccc2c(c1)oc1ccccc12 [Dibenzofuran] |  | 1.04 | 0.95 | 1.02 | 1.15
50 | COP(=S)(OC)SCn1nnc2ccccc2c1=O [Azinphos-methyl] | 1.01 | 0.911 | 0.978 | 0.89 | 0.837
51 | Cc1ccc(N)c(N)c1 [3,4-Diaminotoluene] |  | 1.18 | 1.26 | 1.2 | 
52 | O=S(=O)([O-])C(F)(F)C(F)(F)C(F)(F)C(F)(F)C(F)(F)C(F)(F)C(F)(F)C(F)(F)F.[K+] |  | 1.12 | 1.24 | 1.39 | 0.833
53 | O=C(O)C(F)(F)C(F)(F)C(F)(F)C(F)(F)C(F)(F)C(F)(F)C(F)(F)C(F)(F)C(F)(F)C(F)(F)F [Perfluoroundecanoic acid] |  | 1.11 | 0.936 | 0.954 | 0.68
54 | CC(C)CCCCCCCOC(=O)c1ccccc1C(=O)OCCCCCCCC(C)C |  | 0.955 | 1.04 | 1.1 | 1.9
55 | CCOP(=S)(OCC)SCSCC [Phorate] |  | 1.03 | 0.934 | 1.08 | 1.3
56 | CCCCCCCCCC(CC)c1ccc(S(=O)(=O)O)cc1.OCCN(CCO)CCO (configuration not stated) [Dodecylbenzene sulfonate triethanolamine(1:1)] |  | 1.13 | 1.29 | 1.13 | 1.01
57 | COC(=O)C(C)Oc1ccc(Oc2ccc(Cl)cc2Cl)cc1 (configuration not stated) [Diclofop-methyl] | 1.1 | 1.28 | 1.98 | 1.27 | 1.29
58 | CCOc1cc(Oc2ccc(C(F)(F)F)cc2Cl)ccc1[N+](=O)[O-] [Oxyfluorfen] | 1.01 | 1.05 | 0.917 | 1.07 | 0.292
59 | O=P(O)(O)CCCl [Ethephon] | 0.756 | 1.23 | 1.18 | 0.988 | 1.19
60 | C=CC(N)=O [Acrylamide] |  | 0.86 | 0.905 | 0.839 | 1.1
61 | CCCCN(CCCC)SN(C)C(=O)Oc1cccc2c1OC(C)(C)C2 [Carbosulfan] |  | 1.07 | 1.13 | 1.07 | 1.28
62 | COc1cnc(OC)n2nc(NS(=O)(=O)c3c(OCC(F)F)cccc3C(F)(F)F)nc12 [Penoxsulam] | 1.12 | 1.09 | 1.29 | 1.38 | 1.75
63 | CCCN(CCC)N=O [N-Nitrosodipropylamine] |  | 1.18 | 0.939 | 1.15 | 1.06
64 | CCOP(=S)(OCC)SCn1c(=O)oc2cc(Cl)ccc21 [Phosalone] | 1.62 | 1.45 | 1.27 | 1.03 | 0.607
